# Bioassay records from PubChem.
# This is a sample that favours compounds with a hit; in the whole collection about 8% have one here.
# KB-V1 MDR tox – kills drug-selected multidrug resistant KB-V1 cells | AID 1347076 | hit rate 3.4% among 400,000 | KB-V1 MDR cells viability, CellTiter-Glo, 72 h | Potency, µM (top dose mostly 46.1 µM), hits mostly cytotoxic; note: % is set by controls: 0 for no effect and ±100 for the full control effect; nearly all actives have a fitted effect of over 60% in size
#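 Drug-selected KB-V1 cells, grown in DMEM lacking phenol red with 10% FBS, receive compound titrations; after three days at 37 degrees C, surviving cell ATP is quantified by CellTiter-Glo luminescence and responses normalized and curve-fitted.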
# SW480 rerep – DNA re-replication induction in SW480 cells; AID 624297; SW480 DNA re-replication, Hoechst DNA content imaging, 48 h; hit rate 1.8% among 340,000; Potency, µM (highest dose often 46.1 µM), without a hit: at the top dose re-replication activation, hits mostly activators; note: % of control where 0% means no effect; nearly all actives have a fitted effect of over 55% in size
#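 Hoechst fluorescence of nuclei (405 nm excitation, 500-530 nm emission) measured by plate-scanning imager after 48 hr compound exposure at 37 C; re-replication scored as increased number of nuclei with elevated intensity.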
# HT1080NT lethal – kills 2HG-producing HT-1080-NT fibrosarcoma cells. HT-1080-NT fibrosarcoma viability, CellTiter-Glo ATP luminescence, 48 h. Potency, µM (series often up to 46.1 µM), inactives show top-dose activity, negative = less viability, hits mostly cytotoxic. hit rate 1.6% among 360,000. AID 686970;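 note: NT is the 2HG producing partner of a matched IDH1 knockdown line; 0% = DMSO-treated cells and -100% = media-only wells without cells; nearly all actives have a fitted effect of over 55% in size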
#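 Fibrosarcoma NT cells, 750 per well in 5% FBS RPMI, were exposed to compound for 48 hours. Viability: CellTiter-Glo luminescence.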
# KB-3-1 tox – kills parental KB-3-1 adenocarcinoma cells; KB-3-1 viability, CellTiter-Glo ATP luminescence, 72 h; Potency, µM (doses to about 46.1 µM), usual class: cytotoxic; hit rate 1.4% among 400,000; AID 1347075; note: % is set by controls: 0 for no effect and ±100 for the full control effect; nearly all actives have a fitted effect of over 60% in size
#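 Cytotoxicity measured as CellTiter-Glo luminescence after 72 h at 37 C. Compound titrations were pinned onto drug-naive KB-3-1 parental adenocarcinoma cells grown in DMEM with 10% FBS, and normalized data fitted to concentration-response curves.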
# HT1080 IDH1KD tx – kills HT-1080 cells with IDH1 knockdown | HT-1080 IDH1 knockdown viability, ATP luminescence, 48 h | Potency, µM (series often up to 46.1 µM), without a hit: top-dose activity, negative = toxicity, usual class: cytotoxic | hit rate 2% among 360,000 | AID 686971;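 note: 0% = DMSO wells and -100% = cell-free medium wells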
#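 Assay cells: HT-1080 with IDH1 knockdown, 750 per well, RPMI/5% FBS. Exposure: 48 h at 37 °C following 2 h pre-incubation. Read: CellTiter-Glo luminescence; fitted concentration-response, curve class assigned.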
# MCF10A rerep – DNA re-replication induction in MCF 10a cells; Potency, µM (titrated, usually from 46.1 µM), without a hit: top-dose activity, positive = re-replication, usual class: activators; hit rate 2.9% among 350,000; MCF 10A DNA re-replication, Hoechst nuclear intensity, 48 h; note: % of control where 0% means no effect; nearly all actives have a fitted effect of over 50% in size
# * = called active by the depositor; i = inactive; ? = inconclusive; . = no result given; [ ] = remark or other dose. Calls come from the whole dose curve; as a rule, active = well fitted curve in the direction sought with a large enough effect; inconclusive = small, poorly fitted or top-dose-only effect, or another doubt; inactive = no such curve, though single readings can be large; an effect the other way counts as inactive or inconclusive. Potency is the fitted concentration of half-maximal effect.
SMILES,KB-V1 MDR tox,SW480 rerep,HT1080NT lethal,KB-3-1 tox,HT1080 IDH1KD tx,MCF10A rerep
CC(C)(C)c1ccc(-c2nc(-c3ccncc3)no2)cc1,16.4µM*,0.2%,-4.1%,?,?,?
N#CC1C(=N)Cc2ccccc2-c2ccccc21 (configuration not stated),14.6µM*,16.4µM*,11.6µM*,?,16.4µM*,?
O=C(CCCOc1ccccc1)Nc1ccc(Cl)c(S(=O)(=O)N2CCOCC2)c1,?,-8.9%,-10.6%,?,-13.3%,5.9%
COc1cc(C(=S)N2CCN(c3cccc(Cl)c3)CC2)ccc1O,?,20.6µM*,?,8.2µM*,16.4µM*,14.6µM*
O=C(c1cc2ccccc2o1)N1CCN(c2ncccn2)CC1,i,1.4%,14.2%,i,12.2%,-4.5%
CCc1nnc(NS(=O)(=O)c2ccc(NC(=S)NC(=O)c3ccc(OC)cc3)cc2)s1,?,-42.0%,0.1%,i,-13.9%,-0.2%
Nc1nc(Cl)nc2c1ncn2[C@@H]1O[C@H](CO)[C@@H](O)[C@H]1O,16.4µM*,15.9%,18.4µM*,?,?,?
O=C(O)/C=C/C(=O)Nc1ccc(Oc2ccccc2)cc1,i,-4.3%,-1.4%,i,1.0%,-36.6%
Cc1cccc(N2CCN(C(=O)c3cccc(N4CCCC4=O)c3)C(C)C2)c1 (configuration not stated),?,?,?,2.59µM*,2.59µM*,1.46µM*
Cc1nc2cccnc2n1-c1cccc(C(=O)N2CCN(c3ccc(Cl)cc3)CC2)c1,i,.,.,11.6µM*,.,.
O=C(CN1CCOCC1)N/N=C/c1c(O)ccc2ccccc12,i,?,?,?,?,5.2%
OC(CNCCc1ccccc1)COc1ccc(OCC(O)CNCCc2ccccc2)cc1 (configuration not stated),?,?,?,20.6µM*,23.1µM*,?
CCCCCC(=O)N/N=C(\C)c1ccccn1,5.17µM*,10.5%,1.3%,?,-24.3%,16.9%
CCOC(=O)c1c(C)[nH]c(C)c1S(=O)(=O)N(C)CC(=O)Nc1ccc(C)c(F)c1,i,.,.,i,.,.
CCCn1nc(C(=O)NC2CC2)c2ccccc2c1=O,i,-17.7%,-0.5%[9.24 µM],i,-2.8%,-0.6%
O=C(NN=Cc1c(O)ccc2ccccc12)c1ccncc1,0.461µM*,24.3%,?,i,?,?
CCOC(=O)c1ccc(NC(=S)N(CCCN2CCN(CC)CC2)Cc2cccs2)cc1,i,-52.5%[1.84 µM],-29.0%,i,?,?
CCCCCOc1ccc(Br)cc1/C(C)=N/NC1=NCCN1,?,3.26µM*,6.51µM*,?,5.17µM*,3.26µM*
O=S(=O)(/N=C/c1ccccc1O)c1cccs1,i,-3.8%,4.9%,?,8.2%,-1.0%
CCOc1ccc(NC(=O)CC(C)S(=O)(=O)c2ccc3c(c2)NC(=O)CO3)cc1 (configuration not stated),?,?,-2.1%,i,1.3%,1.2%
CC(C)(C)NCC(O)COc1ccccc1C(C)(C)C (configuration not stated),i,?,-26.6%,i,?,3.1%
Cc1ccc(C)c(NC(=S)NC(NC(=O)OCc2ccccc2)C(Cl)(Cl)Cl)c1 (configuration not stated),14.6µM*,?,-6.1%,i,-12.7%,?
N#Cc1nc(Cc2cccc3ccccc23)oc1NCC1CCCO1 (configuration not stated),16.4µM*,-2.7%,-11.2%,i,-19.4%,3.5%
O=C(O)CN1C2=NCCCN2c2ccccc21,i,?,18.8%,i,19.4%,-46.3%
Cc1occc1C(=O)N/N=C/c1c(O)ccc2ccccc12,?,0.517µM*,?,6.51µM*,6.51µM*,?
CN1C2CCC1/C(=C/c1cccn1C)C(=O)/C2=C\c1cccn1C,i,?,4.0%,i,-0.6%,12.0%
